Results on 34 compounds are retold here after the supplement of paper PMC8975748.

Structures can show the parent of a compound that is named as a salt.

The test system of the experiment is Saccharomyces cerevisiae BY4741 SeMeCo community. In words: z-score of subpopulation abundance vs DMSO median, subpopulation auxotrophic for H; higher = larger share of this subpopulation than in DMSO controls. To be noted: 10 µM; 24 h; SM minimal medium; subpopulation (auxotrophy): H. Here is the method: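 Fluorescent four-plasmid SeMeCo (self-establishing metabolically cooperating S. cerevisiae BY4741 community; plasmids pH-mRuby2, pL-mWasabi, pU-eCFP, pM-TagRFP657) was grown 24 h in minimal SM medium with each Selleck FDA-approved drug at 10 µM in 384-well plates. Cells were fixed and imaged by high-content confocal microscopy. For each auxotrophic subpopulation (and the prototroph), a z-score gives the deviation from the DMSO vehicle-control population median.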
On to `Cc1cc(C(C#N)c2ccc(Cl)cc2)c(Cl)cc1NC(=O)c1cc(I)cc(I)c1O` (centres undefined) [Closantel], for which the “z-score of subpopulation abundance” value is -0.23.
For `C=CC[C@]1(O)CC[C@H]2[C@@H]3CCC4=CC(=O)CCC4=C3C=C[C@@]21C` [Altrenogest], the “z-score of subpopulation abundance” value worked out at 0.24.
For `N#Cc1nn(-c2c(Cl)cc(C(F)(F)F)cc2Cl)c(N)c1[S+]([O-])C(F)(F)F` (centres undefined) [Fipronil] the value was 0.48.
Consider `CN(C)[C@@H]1C(=O)C(C(N)=O)=C(O)[C@@]2(O)C(=O)C3=C(O)c4c(O)ccc(Cl)c4[C@@](C)(O)[C@H]3C[C@@H]12` [Chlortetracycline HCl], for which the “z-score of subpopulation abundance” value worked out at 0.94.
On to `CN1[C@@H]2C[C@@H](OC(=O)[C@H](CO)c3ccccc3)C[C@H]1[C@@H]1O[C@@H]12` [Scopolamine HBr trihydrate], for which the “z-score of subpopulation abundance” value is -0.46.
As to `O=[N+]([O-])C(Br)(CO)CO` [Bronopol], the “z-score of subpopulation abundance” value is -0.52.
As to `CCN1CC2(OC(=O)c3ccccc3NC(C)=O)CCC(OC)C34C1C(CC23)C1(O)CC(OC)C2CC4C1(O)C2OC` (centres undefined) [Lappaconitine], the “z-score of subpopulation abundance” value is -0.16.
Consider `COc1cc2c(cc1OC)C1CC(=O)C(CC(C)C)CN1CC2` (centres undefined) [Tetrabenazine (Xenazine)], for which the “z-score of subpopulation abundance” value was determined as 0.02.
For `CN[C@@H]1[C@@H](O)[C@@H](O[C@@H]2[C@@H](O)[C@H](O[C@H]3O[C@H](CN)CC[C@H]3N)[C@@H](N)C[C@H]2N)OC[C@]1(C)O.CN[C@@H]1[C@@H](O)[C@@H](O[C@@H]2[C@@H](O)[C@H](O[C@H]3O[C@H]([C@@H](C)N)CC[C@H]3N)[C@@H](N)C[C@H]2N)OC[C@]1(C)O.CN[C@@H]1[C@@H](O)[C@@H](O[C@@H]2[C@@H](O)[C@H](O[C@H]3O[C@H]([C@@H](C)NC)CC[C@H]3N)[C@@H](N)C[C@H]2N)OC[C@]1(C)O` [Gentamicin Sulfate], the “z-score of subpopulation abundance” value is -0.2.
Regarding `COc1ccc(C=O)cc1` [p-Anisaldehyde], the “z-score of subpopulation abundance” value was -0.35.
Consider `CCN(C)C(=O)Oc1cccc([C@H](C)N(C)C)c1` [Rivastigmine], for which the “z-score of subpopulation abundance” value was -0.34.
With `C=CCN1C[C@H](C(=O)N(CCCN(C)C)C(=O)NCC)C[C@@H]2c3cccc4[nH]cc(c34)C[C@H]21` [Cabergoline], the “z-score of subpopulation abundance” value was -0.38.
For the compound `C=C[C@H]1CN2CC[C@H]1C[C@H]2[C@H](O)c1ccnc2ccccc12` [Cinchonidine], the “z-score of subpopulation abundance” value is -0.15.
`COc1ccc2[nH]cc(CCN)c2c1` [5-Methoxytryptamine]: the “z-score of subpopulation abundance” value was -0.85.
For `CC(NC(C)(C)C)C(=O)c1cccc(Cl)c1` (centres undefined) [Amfebutamone (Bupropion) HCl], the “z-score of subpopulation abundance” value was -0.63.
For `COC(=O)C1=CCCN(C)C1` [Arecoline HBr] the value was 0.32; for `C[N+]1(C)[C@@H]2C[C@@H](OC(=O)[C@H](CO)c3ccccc3)C[C@H]1[C@@H]1O[C@@H]12` [Methscopolamine], 0.28.
Consider `C[C@H]1O[C@H](O[C@H]2[C@H](O)[C@@H](O)[C@@H](O)[C@H](O)[C@@H]2O)[C@@H](N)C[C@@H]1NC(=N)C(=O)O` [Kasugamycin hydrochloride], for which the “z-score of subpopulation abundance” value was 0.49.
Take `CCOC(=O)Nc1ccc(NCc2ccc(F)cc2)cc1N` [Retigabine]: the “z-score of subpopulation abundance” value stood at 1.45.
Take `CC(C)N(CCC(C(N)=O)(c1ccccc1)c1ccccn1)C(C)C` (centres undefined) [Disopyramide]: the “z-score of subpopulation abundance” value is 1.28.
For `C[CH2][Hg][S]c1ccccc1C(=O)[O-].[Na+]` [Thimerosal] the value was 7.64; for `C[N+]12CCC(CC1)C(OC(=O)C(O)(c1ccccc1)c1ccccc1)C2` (centres undefined) [Clidinium Bromide], -0.48; for `COc1ccc2c(c1)[C@]13CCCC[C@@H]1[C@H](C2)N(C)CC3` [Dextromethorphan hydrobromide hydrate], 0.44.
In the case of `CC(C)(O)C(Cl)(Cl)Cl` [Chlorobutanol], the “z-score of subpopulation abundance” value is -0.15.
On to `CCCN1C[C@H](CSC)C[C@@H]2c3cccc4[nH]cc(c34)C[C@H]21` [Pergolide Mesylate], for which the “z-score of subpopulation abundance” value was -0.28.
With `O=C(O[C@H]1C[C@H]2CC[C@@H](C1)[N+]21CCCC1)C(O)(c1ccccc1)c1ccccc1` [Trospium chloride], the “z-score of subpopulation abundance” value is -0.71.
The result for `CN1C(=O)COc2c(C(=O)NC3CN4CCC3CC4)cc(Cl)cc21` (centres undefined) [Azasetron HCl] reads -0.91; that for `CN1[C@@H]2C[C@@H](OC(=O)[C@H](CO)c3ccccc3)C[C@H]1[C@@H]1O[C@@H]12` [Scopolamine HBr], -0.96; that for `CNC1CC(N)C(O)C(OC2OC(CO)C(O)C3OC4(OC(C(N)CO)C(O)C(O)C4O)OC23)C1O` (centres undefined) [Hygromycin B], -0.88.
The result for `Oc1cc(Cl)ccc1Oc1ccc(Cl)cc1Cl` [Triclosan] reads -1.93.
The result for `Oc1cccc2cccnc12` [8-Hydroxyquinoline] reads 0.93.
As for `NCC(O)c1ccc(O)cc1` (racemic) [(+,-)-Octopamine HCl], the “z-score of subpopulation abundance” value is -1.07.
Regarding `NC(=O)CN1CCCC1=O` [Piracetam], the “z-score of subpopulation abundance” value worked out at 1.01.
As to `COc1ccc(C(CN(C)C)C2(O)CCCCC2)cc1` (centres undefined) [Venlafaxine HCl], the “z-score of subpopulation abundance” value was -0.98.
